According to PubChem BioAssay (NCI):
About 83,000 compounds went through this panel and 20% of them were active in at least one assay; those are over-represented in the sample as a whole.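 96-well plates, one dose, 48 hours. Percent growth reported; active if below 10.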 Values without a mark were called inactive. Active and inactive are the calls of the source.

tested on: PC-3 prostate; test: NCI-60 one-dose screen, 48 h (100 = growth as untreated, 0 = no growth, -100 = all killed); conditions: 10 µM unless noted

Going from `CC(C)(C)c1cc(-c2nc3ccc(N4CCN(S(C)(=O)=O)CC4)cc3[nH]2)cc(C(C)(C)C)c1O` to `Cc1ccc(-n2c(=S)[nH]c3sc4c(c3c2=O)CCC(=O)C4)cc1`, the growth falls from 91.7% to 41%.

`CCCCN1C(=O)/C(=c2\sc3n(c2=O)C2C(NN=3)N(CC)C(=O)N2CC)c2ccccc21` (centres undefined) showed a growth of 20.7%.

With `N#Cc1nn(-c2cc(=O)[nH]c3ccc(Cl)cc23)c(N)c1C#N` the growth was -87.3% (active).

tested on: SK-MEL-5 melanoma; test: as above; conditions: 10 µM unless noted

`O=Cc1ccc([N+](=O)[O-])s1` and `O=c1oc2ccc([N+](=O)[O-])cc2cc1Br` are the same in growth: 102% for the first, 102% for the second.

First: CC(C)(C)n1cc(-c2ccnc(NCCCNS(=O)(=O)c3ccc(F)cc3)c2)c(-c2cccc(F)c2)n1
Second: O=S(=O)(NCCNc1nccc(-c2c(-c3cccc(F)c3)nc3occn23)n1)c1ccc(Br)cc1
The growth of the first is lower: 33.7% for the first, 76.3% for the second.

Going from `O=C1C(Cl)=C(Nc2ccc(O)cc2)C(=O)N1Cc1ccc(Cl)cc1` to `O=C1/C(=C/c2ccc(-c3ccc(Br)cc3)o2)SC(=S)N1CCc1ccc(O)cc1`, the growth rises from 50.7% to 92.5%.

Compared with `COc1cc(CNC(=O)CCCC/C=C/C(C)C)ccc1OCc1nnc(Nc2ccc([N+](=O)[O-])cc2)o1`, `COc1cc(CNS(=O)(=O)c2ccc(C)cc2)ccc1OCc1cn(-c2ccc(Br)cc2)nn1` is higher in growth: 46.3% for the first, 97.8% for the second.

First: C=C(C)[C@@H]1CC[C@]2(C(=O)NCCNCCN)CC[C@]3(C)[C@H](CC[C@@H]4[C@@]5(C)C/C(=C/c6ccncc6)C(=O)C(C)(C)[C@@H]5CC[C@]43C)[C@@H]12
Second: CC(=O)[C@@H]1CCC=C2CC[C@]3(C)[C@@H](CC[C@@H]4[C@@]5(C)CCCNC(C)(C)[C@@H]5CC[C@]43C)[C@H]21
The growth of the first is higher: 96.3% for the first, 64.2% for the second.

Compared with `O=C(COc1ccc(-c2nc3ccccc3[nH]2)cc1)N=Nc1c(O)[nH]c2ccc(Cl)cc12`, `COc1ccc(C2=Nc3c/c(=C\c4c(O)[nH]c5ccc(Cl)cc45)ccc3=N2)cc1` is lower in growth: 94.9% for the first, 34.7% for the second.

Compared with `C/C(=N/O)c1ccc(F)cc1`, `Cc1ccc(-n2c(=S)[nH]c3sc4c(c3c2=O)CCC(=O)C4)cc1` is lower in growth: 89.2% for the first, 26.7% for the second.

First: CCOC(=O)c1cnc2ccccc2c1Cl
Second: CCOC(=O)C(=Cc1cccc(Cl)c1)C(=O)OCC
The growth of the first is higher: 88.1% for the first, 53.5% for the second.

First: CCCc1cc(NC)nc(S(=O)(=O)CC)n1
Second: CCOP(=O)(OCC)c1nc(-c2ccccc2)oc1NCc1cccnc1
The growth of the first is higher: 104% for the first, 103% for the second.

Going from `COc1ccc(/C=C2\C(=O)N=C3N2NC(c2cc(Br)ccc2O)C=C(C)N3c2ccccc2)cc1` (centres undefined) to `CCOC(=O)CSc1ncnc2c1c(-c1ccccc1)c(-c1ccccc1)n2-c1ccc(C)cc1`, the growth falls from 97% to 44.9%.

First: CCn1cc(C(=O)N/N=C/c2cccs2)c(=O)c2cc(F)c(N3CCNC(C)C3)c(F)c21 (centres undefined)
Second: CC(C)(C)c1cc(-c2nc3ccc(N4CCN(S(C)(=O)=O)CC4)cc3[nH]2)cc(C(C)(C)C)c1O
The growth of the first is lower: 69.8% for the first, 95.7% for the second.

Going from `Cn1c(=O)c2[nH]c(N/N=C/c3ccccc3Br)nc2n(C)c1=O` to `COC(=O)c1cc(-c2ccccc2)[nH]c1N/N=C/c1c(Cl)cccc1Cl`, the growth falls from 103% to 16.8%.

First: S=C(Nc1ccc(-c2nc(N3CCOCC3)c3cccn3n2)cc1)Nc1cccnc1
Second: COc1ccc(-c2nc3c(c(-c4ccccc4)nn3-c3ccccc3)c(-c3ccc(N4CCOCC4)cc3)c2C#N)cc1
The growth of the first is lower: 58.2% for the first, 101% for the second.

Compared with `CCCCNC(=O)Oc1ccc(/C(=C(/CC)Cc2ccccc2)c2ccc(OCCN3CCCCCC3)cc2)cc1`, `COc1ccc(-c2nc3c(c(-c4ccccc4)nn3-c3ccccc3)c(-c3ccc(N4CCN(C)CC4)cc3)c2C#N)cc1` is higher in growth: 13.1% for the first, 97.8% for the second.

Going from `COc1cc(-c2csc(NC(=O)c3cc(-n4cnc(C)c4)cc(C(F)(F)F)c3)n2)cc(OC)c1OC` to `CCOC(=O)c1cn2ncnc(Oc3ccc(NC(=O)NC4CCCCC4)c(Cl)c3)c2c1C`, the growth rises from 51% to 84.5%.

Compared with `Nc1ncnc2c1N=C(c1ccc3c(c1)OCO3)CC(c1ccc([N+](=O)[O-])cc1)N2` (centres undefined), `COc1ccc(-c2nnc(-c3ccc4c(c3)nc(-c3ccncc3)n4C3CCCCC3)o2)cc1` is lower in growth: 70.3% for the first, 17.2% for the second.

Going from `CC1(c2ccccc2O)NN=C(/N=C/c2cccc([N+](=O)[O-])c2)N1C(Cc1c[nH]c2ccccc12)C(=O)O` (centres undefined) to `N#Cc1nn(-c2cc(=O)[nH]c3ccc(Cl)cc23)c(N)c1C#N`, the growth rises from 93% to 102%.

In the case of `CCCCN1C(=O)/C(=c2\sc3n(c2=O)C2C(NN=3)N(CC)C(=O)N2CC)c2ccccc21` (centres undefined), the growth is reported as 29.2%.

With `O=C(N/N=C/c1ccc(F)cc1)c1ccc(C(F)(F)F)nc1Nc1cccc(C(F)(F)F)c1` the growth was -30.6% (active).
For `CCCCCCNC(=O)Oc1ccc(/C(=C(/C)Cc2ccc(OC)cc2)c2ccc(OCCCN(C)C)cc2)cc1`, the growth was 6.74% (active).
In the case of `O=C(OCc1ccc2cccc(O)c2n1)N1CCN(C(=O)c2cc3cc(F)ccc3[nH]2)CC1`, the growth is reported as -79.6% (active).
In the case of `CCNc1cc(-c2cccc(OC(F)(F)F)c2)nc2ccc(N3CCCC3)cc12`, the growth is reported as -64.3% (active).
`O=C1NC(=O)c2c1c1c3ccccc3ccc1c1[nH]c3ccc(Br)cc3c21` was tested, and the growth was -82.5% (active).
